# Source: PubChem BioAssay AID1159580 (chemical genetic matrix, 2015)
# Out of some 5,500 compounds screened, about 2,000 (36%) were called active. About 18% were inconclusive and are not listed. The list shows a part of the results. A number with no mark means an inactive call. Cut-off read from the data, not from the text of the source: active = normalized growth mostly below about 0.91 (no sharp cut-off); inconclusive = no clear call, values can overlap the other calls; inactive = mostly above about 0.92.
# Assay: chemical genetic growth profiling, strain panel (AID 1159580);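 note: tested at 20 µM; growth read once vehicle control cultures reached saturation at 30 °C; 1 = growth at the plate median or of vehicle wells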
# Settings: growth OD
smiles,measurement,setting,value
CCCCOc1ccc(CC(=O)NO)cc1,normalized growth,"S. cerevisiae deletion strains, locus YJR043C, strain POL32, stronger effect = lower value",0.968
same,normalized growth,"S. cerevisiae deletion strains, locus YJR066W, strain TOR1, stronger effect = lower value",0.976
same,normalized growth,"S. cerevisiae deletion strains, locus YJR075W, strain HOC1, stronger effect = lower value",0.977
same,normalized growth,"S. cerevisiae deletion strains, locus YKL009W, strain mrt4, stronger effect = lower value",1.01
same,normalized growth,"S. cerevisiae deletion strains, locus YKL068W, stronger effect = lower value",0.999
same,normalized growth,"S. cerevisiae deletion strains, locus YKL085W, strain MDH1 (second series), stronger effect = lower value",0.998
same,normalized growth,"S. cerevisiae deletion strains, locus YKL085W, strain MDH1, stronger effect = lower value",0.998
same,normalized growth,"S. cerevisiae deletion strains, locus YKL160W, strain elf1, stronger effect = lower value",0.984
same,normalized growth,"S. cerevisiae deletion strains, locus YKL190W, strain CNB1, stronger effect = lower value",0.994
same,normalized growth,"S. cerevisiae deletion strains, locus YKR001C, strain vps1, stronger effect = lower value",0.831 (active)
same,normalized growth,"S. cerevisiae deletion strains, locus YKR026C, strain gcn3, stronger effect = lower value",0.991
same,normalized growth,"S. cerevisiae deletion strains, locus YKR091W, strain srl3, stronger effect = lower value",0.996
same,normalized growth,"S. cerevisiae deletion strains, locus YLL001W, strain dnm1, stronger effect = lower value",0.986
same,normalized growth,"S. cerevisiae deletion strains, locus YLL026W, stronger effect = lower value",0.981
same,normalized growth,"S. cerevisiae deletion strains, locus YLL041C, strain sdh2, stronger effect = lower value",0.985
same,normalized growth,"S. cerevisiae deletion strains, locus YLR027C, strain aat2, stronger effect = lower value",0.97
same,normalized growth,"S. cerevisiae deletion strains, locus YLR039C, strain RIC1, stronger effect = lower value",0.731
same,normalized growth,"S. cerevisiae deletion strains, locus YLR058C, strain SHM2, stronger effect = lower value",1
same,normalized growth,"S. cerevisiae deletion strains, locus YLR102C, strain apc9, stronger effect = lower value",1.01
same,normalized growth,"S. cerevisiae deletion strains, locus YLR113W, strain HOG1, stronger effect = lower value",0.963
same,normalized growth,"S. cerevisiae deletion strains, locus YLR221C, strain rsa3, stronger effect = lower value",0.963
same,normalized growth,"S. cerevisiae deletion strains, locus YLR258W, strain gsy2, stronger effect = lower value",0.984
same,normalized growth,"S. cerevisiae deletion strains, locus YLR262C, strain YPT6 (second series), stronger effect = lower value",0.847 (active)
same,normalized growth,"S. cerevisiae deletion strains, locus YLR262C, strain YPT6, stronger effect = lower value",0.738
same,normalized growth,"S. cerevisiae deletion strains, locus YLR268W, strain sec22, stronger effect = lower value",0.983
same,normalized growth,"S. cerevisiae deletion strains, locus YLR320W, strain mms22, stronger effect = lower value",0.958
same,normalized growth,"S. cerevisiae deletion strains, locus YLR330W, strain CHS5, stronger effect = lower value",0.988
same,normalized growth,"S. cerevisiae deletion strains, locus YLR342W, strain FKS1 (second series), stronger effect = lower value",1.01
same,normalized growth,"S. cerevisiae deletion strains, locus YLR342W, strain FKS1, stronger effect = lower value",1.01
same,normalized growth,"S. cerevisiae deletion strains, locus YLR357W, strain rsc2, stronger effect = lower value",1
same,normalized growth,"S. cerevisiae deletion strains, locus YLR370C, strain arc18, stronger effect = lower value",0.989
same,normalized growth,"S. cerevisiae deletion strains, locus YLR371W, strain rom2, stronger effect = lower value",0.999
same,normalized growth,"S. cerevisiae deletion strains, locus YLR384C, strain iki3, stronger effect = lower value",0.991
same,normalized growth,"S. cerevisiae deletion strains, locus YLR418C, strain cdc73, stronger effect = lower value",0.921
same,normalized growth,"S. cerevisiae deletion strains, locus YML016C, strain PPZ1, stronger effect = lower value",1
same,normalized growth,"S. cerevisiae deletion strains, locus YML032C, strain rad52, stronger effect = lower value",0.997
same,normalized growth,"S. cerevisiae deletion strains, locus YML120C, strain ndi1, stronger effect = lower value",0.991
same,normalized growth,"S. cerevisiae deletion strains, locus YML124C, strain tub3, stronger effect = lower value",1
same,normalized growth,"S. cerevisiae deletion strains, locus YMR058W, strain fet3, stronger effect = lower value",0.969
same,normalized growth,"S. cerevisiae deletion strains, locus YMR078C, strain ctf18, stronger effect = lower value",1
same,normalized growth,"S. cerevisiae deletion strains, locus YMR125W, strain sto1, stronger effect = lower value",0.997
same,normalized growth,"S. cerevisiae deletion strains, locus YMR129W, stronger effect = lower value",0.996
same,normalized growth,"S. cerevisiae deletion strains, locus YMR205C, strain PFK2, stronger effect = lower value",0.984
same,normalized growth,"S. cerevisiae deletion strains, locus YMR223W, strain ubp8, stronger effect = lower value",1
same,normalized growth,"S. cerevisiae deletion strains, locus YMR231W, strain pep5, stronger effect = lower value",1
same,normalized growth,"S. cerevisiae deletion strains, locus YMR307W, strain GAS1, stronger effect = lower value",0.998
same,normalized growth,"S. cerevisiae deletion strains, locus YNL067W, strain RPL9B, stronger effect = lower value",0.976
same,normalized growth,"S. cerevisiae deletion strains, locus YNL071W, strain lat1, stronger effect = lower value",0.992
same,normalized growth,"S. cerevisiae deletion strains, locus YNL183C, strain NPR1, stronger effect = lower value",0.97
same,normalized growth,"S. cerevisiae deletion strains, locus YNL209W, strain ssb2, stronger effect = lower value",1.01
same,normalized growth,"S. cerevisiae deletion strains, locus YNL233W, strain BNI4, stronger effect = lower value",0.966
same,normalized growth,"S. cerevisiae deletion strains, locus YNL248C, strain rpa49, stronger effect = lower value",0.968
same,normalized growth,"S. cerevisiae deletion strains, locus YNL250W, strain rad50, stronger effect = lower value",1
same,normalized growth,"S. cerevisiae deletion strains, locus YNL271C, strain bni1, stronger effect = lower value",1.01
same,normalized growth,"S. cerevisiae deletion strains, locus YNL298W, strain CLA4, stronger effect = lower value",1.01
same,normalized growth,"S. cerevisiae deletion strains, locus YNL307C, strain MCK1, stronger effect = lower value",0.999
same,normalized growth,"S. cerevisiae deletion strains, locus YNL322C, strain KRE1 (second series), stronger effect = lower value",0.997
same,normalized growth,"S. cerevisiae deletion strains, locus YNR049C, strain mso1, stronger effect = lower value",0.995
same,normalized growth,"S. cerevisiae deletion strains, locus YNR052C, strain pop2, stronger effect = lower value",1.01
same,normalized growth,"S. cerevisiae deletion strains, locus YOL006C, strain TOP1, stronger effect = lower value",0.887
same,normalized growth,"S. cerevisiae deletion strains, locus YOL012C, strain htz1",1.47
same,normalized growth,"S. cerevisiae deletion strains, locus YOL147C, strain pex11, stronger effect = lower value",1
same,normalized growth,"S. cerevisiae deletion strains, locus YOR001W, strain rrp6, stronger effect = lower value",1.01
same,normalized growth,"S. cerevisiae deletion strains, locus YOR061W, strain CKA2, stronger effect = lower value",0.985
same,normalized growth,"S. cerevisiae deletion strains, locus YOR069W, strain VPS5, stronger effect = lower value",0.997
same,normalized growth,"S. cerevisiae deletion strains, locus YOR070C, strain gyp1, stronger effect = lower value",0.999
same,normalized growth,"S. cerevisiae deletion strains, locus YOR080W, strain dia2, stronger effect = lower value",0.995
same,normalized growth,"S. cerevisiae deletion strains, locus YOR083W, strain WHI5, stronger effect = lower value",0.982
same,normalized growth,"S. cerevisiae deletion strains, locus YOR106W, strain vam3, stronger effect = lower value",0.971
same,normalized growth,"S. cerevisiae deletion strains, locus YOR136W, strain idh2, stronger effect = lower value",1.01
same,normalized growth,"S. cerevisiae deletion strains, locus YOR144C, strain elg1, stronger effect = lower value",1
same,normalized growth,"S. cerevisiae deletion strains, locus YOR184W, strain ser1, stronger effect = lower value",0.999
same,normalized growth,"S. cerevisiae deletion strains, locus YOR231W, strain MKK1, stronger effect = lower value",1
same,normalized growth,"S. cerevisiae deletion strains, locus YOR265W, strain rbl2, stronger effect = lower value",0.997
same,normalized growth,"S. cerevisiae deletion strains, locus YOR270C, strain vph1, stronger effect = lower value",0.989
same,normalized growth,"S. cerevisiae deletion strains, locus YOR290C, strain snf2, stronger effect = lower value",0.989
same,normalized growth,"S. cerevisiae deletion strains, locus YOR316C, strain cot1, stronger effect = lower value",1.01
same,normalized growth,"S. cerevisiae deletion strains, locus YPL051W, strain arl3, stronger effect = lower value",0.961
same,normalized growth,"S. cerevisiae deletion strains, locus YPL078C, strain atp4, stronger effect = lower value",1
same,normalized growth,"S. cerevisiae deletion strains, locus YPL106C, strain sse1, stronger effect = lower value",1.08
same,normalized growth,"S. cerevisiae deletion strains, locus YPL240C, strain hsp82, stronger effect = lower value",1
same,normalized growth,"S. cerevisiae deletion strains, locus YPL241C, strain CIN2, stronger effect = lower value",0.994
same,normalized growth,"S. cerevisiae deletion strains, locus YPL256C, strain CLN2, stronger effect = lower value",1.02
same,normalized growth,"S. cerevisiae deletion strains, locus YPR119W, strain clb2, stronger effect = lower value",1.01
same,normalized growth,"S. cerevisiae deletion strains, locus YPR141C, strain kar3, stronger effect = lower value",1
same,normalized growth,"S. cerevisiae deletion strains, locus YPR163C, strain tif3, stronger effect = lower value",1.01
same,normalized growth,"S. cerevisiae deletion strains, locus YPR167C, strain met16, stronger effect = lower value",1.01
same,normalized growth,"S. cerevisiae deletion strains, strain wtn01, stronger effect = lower value",0.988
same,normalized growth,"S. cerevisiae strains, strain wild type, stronger effect = lower value",0.992
